These results are taken from PubChem BioAssay.

Where “and” joins values, the source holds several entries; their conditions need not be identical. Equal values may be shown once. Calls of active or inactive are those of the source.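 Rule for the calls, unless noted: active = inhibition at or above 50% relative to wild type and mutant plate controls; inactive = inhibition below 50%.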

Test [1] in a line: inhibitors of TNFa-induced NFkB p65 translocation, primary screen, imaging, HUVEC, MLSMR starter and 10KST1 sets (AID 438;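 active = inhibition above 20% together with a positive visual image hit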;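 note: compound added about 3h40 before a 20 min TNFalpha stimulation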;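 for inhibition: signal is the nuclear over cytoplasmic p65 intensity ratio per well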). Conditions: HUVEC TNFa-induced p65 nuclear translocation; cell count: measured here: nuclei count (cytotoxicity indicator), at 2.08 µM; inhibition: at 2 µM, stronger effect = higher value, 0% TNFa-plus-vehicle, 100% no-TNFa wells.
Test [2] in a line: inhibitors of mutant huntingtin aggregation, primary screen, imaging, exon1htt(103Q)mCFP cells, high-content imaging (AID 483;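 active = visual image review flags a hit and inhibition of aggregation exceeds 20%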;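 note: compound exposure lasted 3 days before fixation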;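 for nuclei count: percent of the per-plate median nuclei count of sample wells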). Conditions: exon1htt(103Q)mCFP cell line, aggregate imaging, at 2 µM; inhibition of aggregation: stronger effect = higher value; nuclei count: measured here: cell count, toxicity.
Test [3] in a line: inhibitors of E-selectin induction by TNFa, primary screen, imaging, HUVEC, immunofluorescence, MLSMR starter and 10KST1 sets (AID 487;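 active = visually confirmed hit in the image check and inhibition above 20%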;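 for inhibition: signal is fraction of cell area covered by stained E-selectin grains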;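 for nuclei count: 100% = median nuclei count of all wells on the same plate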). Conditions: HUVEC TNFalpha-induced E-selectin immunofluorescence imaging, at 2 µM; inhibition: stronger effect = higher value; nuclei count: measured here: cell number, toxicity.
Test [4] can be described thus: DUSP6 inhibitors restoring Erk phosphorylation by chemical complementation, primary imaging in DUSP6-transfected HeLa (AID 609;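 active = compounds giving at least 50% inhibition in the cell-based MKP-3 phosphatase rescue imaging test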;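 for inhibition: phospho-Erk level distribution per well compared with pooled transfected vehicle control wells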). Conditions: HeLa MKP-3 transfected, phospho-Erk imaging KS statistic, at 10 µM, cells stimulated with TPA for 15 min.
Test [5] deals with Dual specificity protein phosphatase 6 (Homo sapiens) (UniProt Q16828). Described as above. Conditions: HeLa MKP-3 transfected, phospho-Erk imaging KS statistic; at 10 µM; stronger effect = higher value; cells stimulated with TPA for 15 min.
Test [6] deals with Voltage-gated potassium channel subunit beta-2 (Rattus norvegicus) (UniProt P62483). The test can be described thus: KvBeta enzyme negative modulators, primary screen, biochemical, NADPH fluorescence (AID 622;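 active = fluorescence slope higher than the sample average by over 3 SD, cut at about -0.22 in these data, passing the limit was not always enough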;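 note: slope of raw intensity against log time taken from 70 to 1610 s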). Conditions: recombinant KvBeta, 4-cyanobenzaldehyde reduction, at 10 µM, stronger effect = higher value.
The target is the same in test [7]. The test can be described thus: KvBeta positive modulators, primary screen, biochemical, NADPH fluorescence (AID 623;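 active = NADPH fluorescence slope more negative than the mean of all samples by about 3 SD, 99.7% confidence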;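 note: fluorescence intensity change per second fitted from 20 to 320 s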). Conditions: Recombinant KvBeta, NADPH fluorescence decrease slope, 10 min; at 10 µM; stronger effect = lower value.
Test [8] addresses Alpha-2C adrenergic receptor (Homo sapiens) (UniProt P18825). The test can be described thus: modulators of alpha2C/GIRK thallium flux, primary screen, cell-based, HEK293 alpha2C/GIRK1/2 (AID 624;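 active = fluorescence slope after compound addition differing from the mean of all screened samples at 99.7% confidence, in either direction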;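 note: slope of fluorescence ratio to pre-addition baseline per second over 15 to 24 s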). Conditions: thallium flux BTC fluorescence, at 10 µM, actives lie on both sides.
A short description of test [9]: inhibitors of larval lipid processing in zebrafish, primary screen, whole organism, PED6 fluorescence, gall bladder and intestine (AID 686;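 active = a full or partial loss of lipid-probe fluorescence in the fish gall bladder, intestine or both, judged by eye; inactive = no fluorescence loss, or compound toxic to the fish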;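 note: larvae 5 to 7 days old with five fish per well; signal comes from phospholipase A2 cleavage of quenched PED6 carried via bile; overnight exposure to compound and PED6 before scoring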). Conditions: Zebrafish larvae PED6 lipid processing, fluorescence scoring; screened at 20 µM (by protocol).
The nature of test [10]: inhibitors of Chlamydomonas gravitaxis, primary screen, whole organism, Chlamydomonas reinhardtii, WT vs cilia-less mutant, absorbance, 96-well (AID 463189).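 Note: 0% = wild type cc124 cells in DMSO and 100% = ciliumless bld1 mutant cells.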 Conditions: OD600 absorbance, 2 days, at 10 µM, stronger effect = higher value.
A short description of test [11]: inhibitors of Sendai virus-induced IRF3 signaling, primary screen, TLR/RLR signaling modifier project, cell-based, Sendai virus stimulus, luciferase, 10K MLSCN set (AID 602276;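 active = inhibition at or above 50% at 10 µM; inactive = inhibition below 50%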;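 note: firefly luciferase from ISG56 promoter only with Renilla not read in this screen; 0% = Sendai virus plus DMSO and 100% = medium plus DMSO without virus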). Conditions: HEK293 RL24 IRF3 luciferase reporter, at 10 µM, stronger effect = higher value.
Test [12] in a line: inhibitors of poly I:C-induced TLR3 signaling, primary screen, cell-based, poly I:C stimulus, luciferase, 10K MLSCN set (AID 602277;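 active = inhibition of the reporter signal at or above 50%; inactive = inhibition below 50%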). Conditions: HEK293-TLR3 RL24 IRF3 luciferase reporter, at 10 µM, stronger effect = higher value. A general note: Reporter assays use an easily measured gene product as a stand-in for the process of interest.
[13] abbreviates: measured here: cell density z-score.
Where [14] appears, read: measured here: nuclear c-Myc green intensity z-score.
Setting [15] is: measured here: nuclear pErk red intensity z-score, stronger effect = higher value.

Sequence of Voltage-gated potassium channel subunit beta-2 (Rattus norvegicus) (P62483 whole entry, looked up): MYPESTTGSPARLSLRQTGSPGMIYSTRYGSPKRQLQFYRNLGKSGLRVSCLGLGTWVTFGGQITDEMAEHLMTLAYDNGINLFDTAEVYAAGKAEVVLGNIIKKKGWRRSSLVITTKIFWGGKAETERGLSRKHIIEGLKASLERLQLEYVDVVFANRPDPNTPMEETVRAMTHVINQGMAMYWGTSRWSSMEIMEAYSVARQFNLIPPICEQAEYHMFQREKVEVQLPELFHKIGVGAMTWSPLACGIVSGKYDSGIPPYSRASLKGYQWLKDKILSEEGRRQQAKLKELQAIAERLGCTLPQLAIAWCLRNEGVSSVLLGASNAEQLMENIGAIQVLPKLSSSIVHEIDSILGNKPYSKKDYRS
Sequence of Dual specificity protein phosphatase 6 (Homo sapiens) (Q16828 whole entry, looked up): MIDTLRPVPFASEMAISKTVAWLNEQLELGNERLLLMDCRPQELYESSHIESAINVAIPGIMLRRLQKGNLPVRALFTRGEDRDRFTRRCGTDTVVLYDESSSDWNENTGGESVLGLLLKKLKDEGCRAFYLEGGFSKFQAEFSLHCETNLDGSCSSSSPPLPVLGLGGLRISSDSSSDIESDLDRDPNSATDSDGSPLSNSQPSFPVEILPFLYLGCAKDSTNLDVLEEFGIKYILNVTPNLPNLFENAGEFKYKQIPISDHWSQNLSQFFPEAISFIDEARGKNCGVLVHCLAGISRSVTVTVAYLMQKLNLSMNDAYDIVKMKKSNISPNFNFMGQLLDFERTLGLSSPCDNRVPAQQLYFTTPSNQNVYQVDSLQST
Sequence of Alpha-2C adrenergic receptor (Homo sapiens) (P18825 whole entry, looked up): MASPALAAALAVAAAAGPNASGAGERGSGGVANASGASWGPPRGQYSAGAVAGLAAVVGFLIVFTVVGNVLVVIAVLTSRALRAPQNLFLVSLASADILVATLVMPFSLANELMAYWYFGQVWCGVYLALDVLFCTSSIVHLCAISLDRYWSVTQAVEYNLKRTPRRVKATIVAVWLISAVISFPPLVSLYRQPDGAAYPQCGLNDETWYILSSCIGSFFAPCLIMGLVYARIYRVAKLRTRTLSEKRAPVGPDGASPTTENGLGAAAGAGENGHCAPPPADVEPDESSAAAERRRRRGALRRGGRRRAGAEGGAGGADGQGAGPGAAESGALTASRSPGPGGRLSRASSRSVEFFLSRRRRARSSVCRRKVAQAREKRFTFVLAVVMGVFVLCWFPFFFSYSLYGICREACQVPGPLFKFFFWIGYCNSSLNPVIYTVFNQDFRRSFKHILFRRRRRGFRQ

For the compound `Cc1cccc(N(C)C(=S)Oc2ccc3ccccc3c2)c1`, the cell count in test [1] amounted to 604. Further, the inhibition in [1] was -0.1% (inactive); in [3] it was -124% (inactive); in test [5], 5.42% (inactive); in [10], 97.3% (active); in test [11], -6.47% (inactive); in test [12], -10.7% (inactive). For the same compound, in test [2], the inhibition of aggregation was 1.5% (inactive). The nuclei count in test [2] was 115%; in test [3], 117%. Also, the z-score in [4] (setting [13]) is -0.0512; in [4] (setting [14]), 0.405; in test [4] (setting [15]) it was -0.61. For the same compound, the fluorescence slope in test [6] is -0.463 (inactive). Moreover, in test [7], the NADPH fluorescence slope is -2.6e-05 (inactive). For the same compound, the slope in test [8] is 0.00625 (inactive). The outcome in [9] was “active; weak signal in gallbladder and intestine”.
Take `CCC(NC(C)C)C(O)c1ccc(O)c2[nH]c(=O)ccc12` (stereo not given): the cell count in [1] came out at 682. Besides, the inhibition in [1] was -3% (inactive); in test [3] it was -80% (inactive); in [5], 13.3% (inactive); in [10], 23.9% (inactive); in test [11], 17.4% (inactive); in test [12], 45.8% (inactive). The inhibition of aggregation in test [2] is -11.3% (inactive). The nuclei count worked out at 109% in test [2] and 142% in test [3]. In addition, the z-score turned out to be 0.193 in test [4] (setting [13]), 0.138 in [4] (setting [14]) and 0.273 in test [4] (setting [15]). The fluorescence slope in test [6] is -0.49 (inactive). For the same compound, in test [7], the NADPH fluorescence slope was -3.3e-05 (inactive). Moreover, the slope in test [8] was 0.00523 (inactive). Further, in test [9], the call was inactive.
Consider `CC(NCCc1ccc(O)cc1)C(O)c1ccc(O)cc1` (stereo not given), for which, in test [1], the cell count came out at 713. Besides, the inhibition in [1] is -4.6% (inactive); in test [3], -109% (inactive); in test [5] it was 1.48% (inactive); in [10] it was 4.91% (inactive); in test [11], 7.45% (inactive); in [12], 39.2% (inactive). Further, the inhibition of aggregation in test [2] was -2.5% (inactive). For the same compound, the nuclei count turned out to be 107% in [2] and 123% in test [3]. The z-score in test [4] (setting [13]) was 0.779; in test [4] (setting [14]) it was 0.516; in test [4] (setting [15]), -1.29. The fluorescence slope in [6] is -0.474 (inactive). Further, the NADPH fluorescence slope in [7] is -9.7e-05 (inactive). Moreover, the slope in test [8] is 0.00504 (inactive). Besides, in test [9], the compound was classed as inactive.
In the case of `CCOC(=O)C1=C[C@]2(CC)CCCN3CCc4c(n1c1ccccc41)[C@@H]32`, the cell count in [1] was found to be 689. Moreover, the inhibition was -1.6% (inactive) in test [1]; -59.3% (inactive) in [3]; 3.45% (inactive) in [5]; 5.61% (inactive) and -6.65% (inactive) in [10]; 5.01% (inactive) in test [11]; 18.6% (inactive) in [12]. Also, the inhibition of aggregation in [2] was 15.2% (inactive). Further, the results for the nuclei count in test [2] and in test [3] were 106% and 130%, respectively. Moreover, the z-score in test [4] (setting [13]) is -0.259; in [4] (setting [14]), 0.193; in test [4] (setting [15]), -0.265. Further, in [6], the fluorescence slope was -0.443 (inactive). For the same compound, the NADPH fluorescence slope in [7] is -4.6e-05 (inactive). In addition, the slope in test [8] was 0.013 (active). Also, in [9], the outcome was inactive.
Take `C[C@]12CC[C@H]3[C@@H](CCC4=CC(=O)CC[C@@]43C)[C@@H]1CC[C@@H]2C(=O)CO`: the cell count in [1] is 632. Besides, the inhibition in [1] was -0.8% (inactive); in test [3], -114% (inactive); in test [5], -2.46% (inactive); in [10], -3.19% (inactive); in [11] it was 1.11% (inactive); in [12] it was 43.7% (inactive). The inhibition of aggregation in test [2] is 4.5% (inactive). The results for the nuclei count in test [2] and in [3] were 37.5% and 118%, respectively. Besides, the z-score is -0.564 in test [4] (setting [13]), -1.57 in [4] (setting [14]) and -0.166 in test [4] (setting [15]). The fluorescence slope in [6] is -0.521 (inactive). In addition, the NADPH fluorescence slope in test [7] is -1e-05 (inactive). In test [8], the slope was 0.00387 (inactive). Also, the result in test [9] was inactive.
On to `CCOC(=O)/C(C#N)=C1\Nc2ccccc2N=C1N(CC(C)C)CC(C)C`, for which, in test [1], the cell count is 586. Moreover, the inhibition in test [1] was -7.3% (inactive); in [3], -92.9% (inactive); in test [5] it was 3.56% (inactive); in [10], 1.92% (inactive); in test [11], -5.84% (inactive); in test [12], -1.84% (inactive). Moreover, the inhibition of aggregation in [2] was -2.5% (inactive). For the same compound, the nuclei count in test [2] was 105%; in test [3], 148%. Besides, the z-score was -0.677 in test [4] (setting [13]), -0.872 in [4] (setting [14]) and -0.406 in test [4] (setting [15]). In test [6], the fluorescence slope was -0.524 (inactive). Also, the NADPH fluorescence slope in test [7] is -3.1e-05 (inactive). Moreover, the slope in test [8] is 0.00419 (inactive). Besides, the outcome in test [9] was inactive.
Take `CN1[C@@H](CC(=O)c2ccccc2)CCC[C@H]1C[C@H](O)c1ccccc1`: the cell count in test [1] came to 617. The inhibition was -3.2% (inactive) in [1]; -81.3% (inactive) in test [3]; 21.2% (inactive) in test [5]; 1.79% (inactive) and -5.55% (inactive) in test [10]; 8% (inactive) in [11]; 31.3% (inactive) in [12]. Also, in test [2], the inhibition of aggregation is -2.2% (inactive). The nuclei count in test [2] turned out to be 96.2%; in test [3] it was 120%. The z-score is -0.242 in test [4] (setting [13]), -0.85 in test [4] (setting [14]) and 0.339 in test [4] (setting [15]). The fluorescence slope in [6] was -0.436 (inactive). Further, in [7], the NADPH fluorescence slope was -0.000135 (inactive). In test [8], the slope was 0.00528 (inactive). The result in [9] was inactive.
Regarding `COCCCC/C(=N\OCCN)c1ccc(C(F)(F)F)cc1`, the cell count in test [1] is 514. The inhibition in [1] is -7.2% (inactive); in test [3], -121% (inactive); in test [5], 9.37% (inactive); in test [10], -1.98% (inactive) and -5.54% (inactive); in test [11], 5.66% (inactive); in [12] it was 36.1% (inactive). Moreover, the inhibition of aggregation in test [2] is -27.7% (inactive). Besides, the nuclei count in test [2] stood at 100%; in test [3], 121%. In addition, the z-score is 1.11 in test [4] (setting [13]), -1.18 in [4] (setting [14]) and 0.0602 in test [4] (setting [15]). The fluorescence slope in test [6] was -0.468 (inactive). Also, the NADPH fluorescence slope in test [7] was -6.2e-05 (inactive). Also, the slope in test [8] was 0.00513 (inactive). In addition, the compound was classed as inactive in test [9].
Consider `COC(=O)c1cccc(Nc2cc(C)nc(-c3ccccc3O)n2)c1`, for which, in [1], the cell count amounted to 614. In addition, the inhibition in test [1] is -12.4% (inactive); in test [3] it was -86.5% (inactive); in test [5], 9.91% (inactive); in test [10] it was 5.5% (inactive); in [11], -10.3% (inactive); in [12] it was -37.2% (inactive). Further, the inhibition of aggregation in test [2] is -1% (inactive). Besides, the nuclei count was 92.7% in test [2] and 118% in test [3]. The values for the z-score in test [4] (setting [13]), in test [4] (setting [14]) and in test [4] (setting [15]) were -0.273, 0.157 and -0.334, respectively. Further, in test [6], the fluorescence slope is -0.279 (inactive). In addition, in test [7], the NADPH fluorescence slope was -1.2e-05 (inactive). In [8], the slope is 0.00663 (inactive). Further, the call in test [9] was inactive.
In the case of `Cc1cc(NC(=O)C2=C(O)c3ccccc3S(=O)(=O)N2C)no1`, in test [1], the cell count is 693. Also, the inhibition in [1] is -7.5% (inactive); in test [3] it was -39.3% (inactive); in test [5], 7.39% (inactive); in [10], -6.68% (inactive); in [11] it was 12.9% (inactive); in test [12] it was 25.5% (inactive). The inhibition of aggregation in [2] was 9.1% (inactive). In addition, the figures for the nuclei count in test [2] and in test [3] were 108% and 120%, respectively. In addition, the z-score in test [4] (setting [13]) was determined as 0.515; in [4] (setting [14]) it was 0.415; in [4] (setting [15]), 0.569. In addition, the fluorescence slope in test [6] is -0.538 (inactive). Also, the NADPH fluorescence slope in test [7] was -2.2e-05 (inactive). Further, the slope in [8] is 0.00444 (inactive). Also, in [9], the outcome was inactive.

Usually inhibition stands for the drop in the measured response relative to a control, in per cent.
